According to ChEMBL document CHEMBL1961873, “Compounds: GSK PKIS; Assays: Nanosyn kinase panel” (2012):

Tests used:
[1] = molecular target: Protein kinase C gamma type (Homo sapiens) (UniProt P05129); conditions: at 1 µM;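 note: each value is an averaged percent inhibition of the enzyme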
[2] = molecular target: T1, Protein kinase C iota type (Homo sapiens) (UniProt P41743); conditions: at 0.1 µM
T1 sequence (whole entry): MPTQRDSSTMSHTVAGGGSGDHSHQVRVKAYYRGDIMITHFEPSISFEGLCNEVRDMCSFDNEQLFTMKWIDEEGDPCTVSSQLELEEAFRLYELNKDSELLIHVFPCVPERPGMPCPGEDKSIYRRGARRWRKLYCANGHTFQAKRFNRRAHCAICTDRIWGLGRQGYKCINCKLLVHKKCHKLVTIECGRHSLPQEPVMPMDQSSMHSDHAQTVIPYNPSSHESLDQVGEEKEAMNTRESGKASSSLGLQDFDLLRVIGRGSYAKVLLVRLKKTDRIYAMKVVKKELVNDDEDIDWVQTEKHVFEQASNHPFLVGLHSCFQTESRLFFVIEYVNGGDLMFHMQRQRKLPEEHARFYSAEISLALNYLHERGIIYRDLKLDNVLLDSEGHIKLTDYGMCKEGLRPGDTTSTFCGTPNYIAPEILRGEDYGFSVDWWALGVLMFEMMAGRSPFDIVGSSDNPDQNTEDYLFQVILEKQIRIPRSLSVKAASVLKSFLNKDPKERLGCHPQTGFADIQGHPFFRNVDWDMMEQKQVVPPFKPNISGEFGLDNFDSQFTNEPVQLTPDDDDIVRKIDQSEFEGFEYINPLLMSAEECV

[3] = molecular target: T1, Protein kinase C iota type (Homo sapiens); conditions: at 1 µM
[4] = molecular target: Protein kinase C theta type (Homo sapiens) (UniProt Q04759); conditions: at 0.1 µM
[5] = molecular target: Protein kinase C theta type (Homo sapiens) (UniProt Q04759); conditions: at 1 µM
[6] = molecular target: Protein kinase C beta type (Homo sapiens) (UniProt P05771); conditions: at 0.1 µM
[7] = molecular target: Protein kinase C beta type (Homo sapiens) (UniProt P05771); conditions: at 1 µM
[8] = molecular target: T2, Serine/threonine-protein kinase D1 (Homo sapiens) (UniProt Q15139); conditions: at 0.1 µM
T2 sequence (whole entry): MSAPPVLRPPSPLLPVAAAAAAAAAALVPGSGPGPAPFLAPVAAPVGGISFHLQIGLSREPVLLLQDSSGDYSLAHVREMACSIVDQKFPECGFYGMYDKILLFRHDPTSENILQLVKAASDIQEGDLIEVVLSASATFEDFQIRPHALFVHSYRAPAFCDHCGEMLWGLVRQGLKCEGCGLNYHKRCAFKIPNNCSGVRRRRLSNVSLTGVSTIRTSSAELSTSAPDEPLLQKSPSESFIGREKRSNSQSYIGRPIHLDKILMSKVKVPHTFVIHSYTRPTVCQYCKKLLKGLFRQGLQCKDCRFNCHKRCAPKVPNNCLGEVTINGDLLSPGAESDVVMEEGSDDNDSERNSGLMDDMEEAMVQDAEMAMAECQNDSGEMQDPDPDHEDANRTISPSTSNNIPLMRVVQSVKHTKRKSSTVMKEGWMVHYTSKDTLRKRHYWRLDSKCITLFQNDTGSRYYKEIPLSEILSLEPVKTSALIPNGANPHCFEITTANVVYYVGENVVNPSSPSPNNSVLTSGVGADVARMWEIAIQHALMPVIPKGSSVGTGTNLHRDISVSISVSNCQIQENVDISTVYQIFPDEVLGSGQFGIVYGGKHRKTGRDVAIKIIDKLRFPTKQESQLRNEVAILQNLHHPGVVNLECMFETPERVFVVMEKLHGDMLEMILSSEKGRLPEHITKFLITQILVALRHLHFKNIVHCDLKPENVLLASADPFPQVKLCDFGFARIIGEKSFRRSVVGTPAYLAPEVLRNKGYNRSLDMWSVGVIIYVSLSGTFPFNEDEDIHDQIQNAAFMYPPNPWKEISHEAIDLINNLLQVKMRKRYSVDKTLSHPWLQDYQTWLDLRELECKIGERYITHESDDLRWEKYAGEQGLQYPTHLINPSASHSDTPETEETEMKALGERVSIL

[9] = molecular target: T2, Serine/threonine-protein kinase D1 (Homo sapiens); conditions: at 1 µM
[10] = molecular target: T3, Serine/threonine-protein kinase D2 (Homo sapiens) (UniProt Q9BZL6); conditions: at 0.1 µM
T3 sequence (whole entry): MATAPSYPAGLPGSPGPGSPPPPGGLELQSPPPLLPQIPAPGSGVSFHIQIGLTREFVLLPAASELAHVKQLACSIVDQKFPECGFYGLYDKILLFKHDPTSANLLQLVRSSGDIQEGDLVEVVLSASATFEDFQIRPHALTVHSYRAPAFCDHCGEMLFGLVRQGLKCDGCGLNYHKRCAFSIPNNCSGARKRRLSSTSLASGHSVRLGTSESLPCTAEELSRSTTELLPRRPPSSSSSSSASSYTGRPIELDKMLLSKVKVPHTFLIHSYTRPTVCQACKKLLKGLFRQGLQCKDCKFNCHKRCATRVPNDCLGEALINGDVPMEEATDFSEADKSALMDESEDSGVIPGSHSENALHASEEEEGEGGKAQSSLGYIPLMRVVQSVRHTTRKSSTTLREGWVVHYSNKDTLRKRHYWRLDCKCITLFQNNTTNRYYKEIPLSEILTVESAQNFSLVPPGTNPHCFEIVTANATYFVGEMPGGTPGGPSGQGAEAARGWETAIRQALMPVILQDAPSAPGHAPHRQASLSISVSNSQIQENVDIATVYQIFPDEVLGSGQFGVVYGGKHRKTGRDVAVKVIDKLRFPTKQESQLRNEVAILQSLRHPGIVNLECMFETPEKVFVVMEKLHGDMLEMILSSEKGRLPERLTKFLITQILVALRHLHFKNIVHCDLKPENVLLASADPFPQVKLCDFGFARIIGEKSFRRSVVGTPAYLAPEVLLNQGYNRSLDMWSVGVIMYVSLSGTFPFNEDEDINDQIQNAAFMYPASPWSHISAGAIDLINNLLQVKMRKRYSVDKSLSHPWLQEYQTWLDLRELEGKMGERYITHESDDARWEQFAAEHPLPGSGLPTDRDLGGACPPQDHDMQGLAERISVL

[11] = molecular target: T3, Serine/threonine-protein kinase D2 (Homo sapiens); conditions: at 1 µM
[12] = molecular target: T4, Serine/threonine-protein kinase D3 (Homo sapiens) (UniProt O94806); conditions: at 0.1 µM
T4 sequence (whole entry): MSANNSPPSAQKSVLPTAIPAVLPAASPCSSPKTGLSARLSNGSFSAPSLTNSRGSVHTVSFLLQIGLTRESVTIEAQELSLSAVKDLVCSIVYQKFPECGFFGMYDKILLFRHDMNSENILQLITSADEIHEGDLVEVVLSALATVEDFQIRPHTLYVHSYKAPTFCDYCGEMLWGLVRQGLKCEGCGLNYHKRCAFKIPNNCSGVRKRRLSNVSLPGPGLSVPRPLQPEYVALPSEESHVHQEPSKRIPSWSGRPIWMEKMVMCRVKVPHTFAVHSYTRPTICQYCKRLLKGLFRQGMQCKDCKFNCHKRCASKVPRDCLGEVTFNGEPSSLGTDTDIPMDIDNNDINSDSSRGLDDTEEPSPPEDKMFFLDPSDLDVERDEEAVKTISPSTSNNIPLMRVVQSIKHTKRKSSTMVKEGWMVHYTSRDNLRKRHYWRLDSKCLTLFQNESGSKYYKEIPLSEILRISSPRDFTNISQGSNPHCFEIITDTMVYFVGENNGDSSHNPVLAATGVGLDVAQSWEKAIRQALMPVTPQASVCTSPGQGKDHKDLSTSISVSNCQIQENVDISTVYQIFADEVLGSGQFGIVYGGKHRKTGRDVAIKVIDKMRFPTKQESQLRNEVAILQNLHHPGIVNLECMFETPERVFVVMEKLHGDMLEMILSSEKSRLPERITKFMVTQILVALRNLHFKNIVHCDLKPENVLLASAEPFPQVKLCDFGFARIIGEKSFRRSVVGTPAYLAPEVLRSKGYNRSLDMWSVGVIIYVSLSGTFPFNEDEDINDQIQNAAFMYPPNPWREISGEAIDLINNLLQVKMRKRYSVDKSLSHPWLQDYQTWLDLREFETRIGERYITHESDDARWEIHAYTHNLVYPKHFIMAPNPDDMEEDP

[13] = molecular target: T4, Serine/threonine-protein kinase D3 (Homo sapiens); conditions: at 1 µM
[14] = molecular target: T5, cGMP-dependent protein kinase 1 (Homo sapiens) (UniProt Q13976); conditions: at 0.1 µM
T5 sequence (whole entry): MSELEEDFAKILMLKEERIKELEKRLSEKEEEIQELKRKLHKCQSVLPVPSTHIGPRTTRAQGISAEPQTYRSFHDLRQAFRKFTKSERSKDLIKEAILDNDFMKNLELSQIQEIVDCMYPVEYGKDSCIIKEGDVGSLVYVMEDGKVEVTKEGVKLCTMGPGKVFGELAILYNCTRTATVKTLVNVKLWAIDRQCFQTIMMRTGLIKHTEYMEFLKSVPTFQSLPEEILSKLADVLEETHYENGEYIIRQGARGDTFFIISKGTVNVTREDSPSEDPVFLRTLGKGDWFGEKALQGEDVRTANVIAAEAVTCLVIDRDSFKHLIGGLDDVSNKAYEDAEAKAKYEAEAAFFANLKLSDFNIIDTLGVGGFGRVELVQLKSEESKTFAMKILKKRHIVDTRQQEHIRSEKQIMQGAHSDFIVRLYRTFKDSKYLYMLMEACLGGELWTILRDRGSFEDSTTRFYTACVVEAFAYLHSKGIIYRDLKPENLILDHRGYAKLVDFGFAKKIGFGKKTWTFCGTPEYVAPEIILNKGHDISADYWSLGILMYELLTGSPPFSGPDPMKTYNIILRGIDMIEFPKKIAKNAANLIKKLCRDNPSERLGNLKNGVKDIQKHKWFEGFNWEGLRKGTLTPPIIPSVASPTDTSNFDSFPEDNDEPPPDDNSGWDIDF

[15] = molecular target: T5, cGMP-dependent protein kinase 1 (Homo sapiens); conditions: at 1 µM
[16] = molecular target: T6, cGMP-dependent protein kinase 2 (Homo sapiens) (UniProt Q13237); conditions: at 0.1 µM
T6 sequence (whole entry): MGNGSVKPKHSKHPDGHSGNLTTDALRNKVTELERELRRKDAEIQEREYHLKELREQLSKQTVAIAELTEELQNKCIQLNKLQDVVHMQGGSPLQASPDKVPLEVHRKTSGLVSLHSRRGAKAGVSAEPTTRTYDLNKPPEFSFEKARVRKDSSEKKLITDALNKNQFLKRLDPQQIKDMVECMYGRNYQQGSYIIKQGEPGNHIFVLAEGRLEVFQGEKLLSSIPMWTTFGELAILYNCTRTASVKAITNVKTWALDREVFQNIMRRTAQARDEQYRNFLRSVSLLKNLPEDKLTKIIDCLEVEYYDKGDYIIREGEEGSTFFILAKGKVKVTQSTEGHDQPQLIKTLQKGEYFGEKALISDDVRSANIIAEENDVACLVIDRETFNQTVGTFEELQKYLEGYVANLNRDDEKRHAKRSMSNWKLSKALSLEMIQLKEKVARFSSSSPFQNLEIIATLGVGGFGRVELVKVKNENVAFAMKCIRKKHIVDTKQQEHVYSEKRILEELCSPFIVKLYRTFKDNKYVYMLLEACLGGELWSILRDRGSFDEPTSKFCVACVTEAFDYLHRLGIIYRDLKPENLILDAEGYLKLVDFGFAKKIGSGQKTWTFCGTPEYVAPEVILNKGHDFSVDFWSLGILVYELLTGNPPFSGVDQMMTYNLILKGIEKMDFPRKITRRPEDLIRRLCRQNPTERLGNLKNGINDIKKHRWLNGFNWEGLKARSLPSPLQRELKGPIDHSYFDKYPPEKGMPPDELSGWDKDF

[17] = molecular target: T6, cGMP-dependent protein kinase 2 (Homo sapiens); conditions: at 1 µM
[18] = molecular target: T7, cAMP-dependent protein kinase catalytic subunit PRKX (Homo sapiens) (UniProt P51817); conditions: at 0.1 µM
T7 sequence (whole entry): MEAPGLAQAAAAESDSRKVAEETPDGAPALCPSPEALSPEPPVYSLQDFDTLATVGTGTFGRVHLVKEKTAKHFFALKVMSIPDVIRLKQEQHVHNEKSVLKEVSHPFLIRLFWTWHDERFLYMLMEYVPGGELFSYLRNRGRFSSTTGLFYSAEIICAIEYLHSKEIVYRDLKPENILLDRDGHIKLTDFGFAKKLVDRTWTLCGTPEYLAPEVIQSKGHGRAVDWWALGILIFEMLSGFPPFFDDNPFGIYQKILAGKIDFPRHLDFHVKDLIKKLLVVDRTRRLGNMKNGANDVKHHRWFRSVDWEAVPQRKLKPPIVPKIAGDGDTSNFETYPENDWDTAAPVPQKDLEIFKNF

[19] = molecular target: T7, cAMP-dependent protein kinase catalytic subunit PRKX (Homo sapiens); conditions: at 1 µM
[20] = molecular target: Rho-associated protein kinase 1 (Homo sapiens) (UniProt Q13464); conditions: at 0.1 µM;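 note: values are mean percent inhibition of ROCK1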
Rho-associated protein kinase 1 (Homo sapiens), sequence (Q13464 2-1354 limits assumed): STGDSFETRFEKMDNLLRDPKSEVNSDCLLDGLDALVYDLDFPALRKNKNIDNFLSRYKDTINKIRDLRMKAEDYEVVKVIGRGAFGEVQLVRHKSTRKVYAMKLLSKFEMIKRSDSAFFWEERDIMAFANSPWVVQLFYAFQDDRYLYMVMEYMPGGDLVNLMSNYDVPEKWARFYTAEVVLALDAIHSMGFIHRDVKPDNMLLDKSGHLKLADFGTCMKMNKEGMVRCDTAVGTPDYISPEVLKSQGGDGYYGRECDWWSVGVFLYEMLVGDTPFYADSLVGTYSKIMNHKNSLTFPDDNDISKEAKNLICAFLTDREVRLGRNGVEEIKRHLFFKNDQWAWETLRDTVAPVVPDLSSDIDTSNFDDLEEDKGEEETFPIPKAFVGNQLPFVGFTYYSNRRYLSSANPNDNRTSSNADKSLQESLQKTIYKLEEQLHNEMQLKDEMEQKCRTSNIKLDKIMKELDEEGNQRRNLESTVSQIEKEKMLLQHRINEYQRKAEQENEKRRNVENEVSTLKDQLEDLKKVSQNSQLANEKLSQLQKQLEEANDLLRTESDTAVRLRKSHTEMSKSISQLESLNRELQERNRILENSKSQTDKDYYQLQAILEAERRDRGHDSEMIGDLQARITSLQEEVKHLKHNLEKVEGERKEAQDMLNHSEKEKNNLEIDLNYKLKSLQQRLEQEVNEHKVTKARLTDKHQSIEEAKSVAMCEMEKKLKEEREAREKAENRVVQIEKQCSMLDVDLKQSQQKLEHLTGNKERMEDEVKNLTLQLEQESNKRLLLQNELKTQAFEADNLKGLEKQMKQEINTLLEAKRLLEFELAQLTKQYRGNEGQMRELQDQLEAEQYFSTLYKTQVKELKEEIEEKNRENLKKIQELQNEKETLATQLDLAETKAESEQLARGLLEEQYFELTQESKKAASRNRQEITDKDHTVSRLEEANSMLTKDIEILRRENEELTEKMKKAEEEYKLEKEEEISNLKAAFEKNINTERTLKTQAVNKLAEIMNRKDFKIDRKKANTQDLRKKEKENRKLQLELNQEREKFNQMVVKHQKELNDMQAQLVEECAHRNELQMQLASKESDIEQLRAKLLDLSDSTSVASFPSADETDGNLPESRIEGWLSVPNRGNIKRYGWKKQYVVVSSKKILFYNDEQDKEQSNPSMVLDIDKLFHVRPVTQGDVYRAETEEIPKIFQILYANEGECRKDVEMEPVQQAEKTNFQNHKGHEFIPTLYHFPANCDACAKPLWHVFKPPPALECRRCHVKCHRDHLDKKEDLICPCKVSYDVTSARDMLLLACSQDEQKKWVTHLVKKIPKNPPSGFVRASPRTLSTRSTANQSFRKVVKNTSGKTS

Protein kinase C theta type (Homo sapiens), sequence (Q04759 whole entry, looked up): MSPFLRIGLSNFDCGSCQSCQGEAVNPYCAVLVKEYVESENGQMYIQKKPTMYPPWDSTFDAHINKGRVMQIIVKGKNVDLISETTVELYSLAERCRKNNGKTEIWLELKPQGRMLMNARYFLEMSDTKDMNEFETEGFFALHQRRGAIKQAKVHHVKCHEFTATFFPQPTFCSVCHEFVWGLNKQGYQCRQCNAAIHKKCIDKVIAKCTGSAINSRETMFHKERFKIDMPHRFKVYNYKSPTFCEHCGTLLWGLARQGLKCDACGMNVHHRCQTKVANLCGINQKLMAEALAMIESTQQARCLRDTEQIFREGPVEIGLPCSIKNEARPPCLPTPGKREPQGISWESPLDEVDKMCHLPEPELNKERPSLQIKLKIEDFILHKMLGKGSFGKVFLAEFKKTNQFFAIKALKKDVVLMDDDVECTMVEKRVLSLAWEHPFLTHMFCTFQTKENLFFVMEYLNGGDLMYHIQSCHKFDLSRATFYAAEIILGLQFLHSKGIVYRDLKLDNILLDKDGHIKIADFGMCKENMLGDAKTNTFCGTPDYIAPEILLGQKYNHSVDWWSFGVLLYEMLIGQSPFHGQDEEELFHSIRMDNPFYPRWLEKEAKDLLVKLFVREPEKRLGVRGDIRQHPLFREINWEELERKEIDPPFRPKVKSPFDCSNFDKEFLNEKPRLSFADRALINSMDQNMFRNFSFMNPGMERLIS
Protein kinase C beta type (Homo sapiens), sequence (P05771 2-671 limits assumed): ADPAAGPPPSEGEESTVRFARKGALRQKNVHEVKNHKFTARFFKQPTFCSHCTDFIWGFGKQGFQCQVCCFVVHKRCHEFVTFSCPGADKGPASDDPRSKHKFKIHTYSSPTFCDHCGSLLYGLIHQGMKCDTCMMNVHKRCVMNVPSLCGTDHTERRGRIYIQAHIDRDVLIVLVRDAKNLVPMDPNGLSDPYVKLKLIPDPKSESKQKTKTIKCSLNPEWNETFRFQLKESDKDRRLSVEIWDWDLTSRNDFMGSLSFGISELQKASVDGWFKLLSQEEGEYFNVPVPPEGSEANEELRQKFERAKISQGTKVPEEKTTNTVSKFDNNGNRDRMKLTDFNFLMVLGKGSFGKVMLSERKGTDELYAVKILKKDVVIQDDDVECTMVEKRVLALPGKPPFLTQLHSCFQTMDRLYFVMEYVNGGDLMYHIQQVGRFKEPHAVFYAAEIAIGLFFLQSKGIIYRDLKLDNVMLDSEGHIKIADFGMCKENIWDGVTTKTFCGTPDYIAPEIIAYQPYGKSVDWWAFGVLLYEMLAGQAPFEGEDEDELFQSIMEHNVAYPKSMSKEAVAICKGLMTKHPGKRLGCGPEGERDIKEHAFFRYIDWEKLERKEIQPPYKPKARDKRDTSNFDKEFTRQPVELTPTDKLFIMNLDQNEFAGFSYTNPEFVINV

C[C@@H](Oc1cc(-n2cnc3ccc(OCC4CCN(C)CC4)cc32)sc1C(N)=O)c1ccccc1C(F)(F)F
inhibition [1]: 7.81%
inhibition [2]: -1.38%
inhibition [3]: 0.4%
inhibition [4]: 2.09%
inhibition [5]: 19.4%
inhibition [6]: 2.07%
inhibition [7]: 18.8%
inhibition [8]: -0.56%
inhibition [9]: 12.1%
inhibition [10]: 2.29%
inhibition [11]: 22.1%
inhibition [12]: -0.13%
inhibition [13]: 16.9%
inhibition [14]: -2.23%
inhibition [15]: 0.25%
inhibition [16]: -1.61%
inhibition [17]: 0.31%
inhibition [18]: -0.03%
inhibition [19]: -1.15%
inhibition [20]: 0.29%

OCc1ccc(-c2nc(-c3ccccn3)c(-c3ccc4c(c3)OCO4)[nH]2)cc1
inhibition [1]: 1.5%
inhibition [2]: 2.1%
inhibition [3]: 3.65%
inhibition [4]: 2.3%
inhibition [5]: 0.86%
inhibition [6]: 0.63%
inhibition [7]: 0.97%
inhibition [8]: 4.39%
inhibition [9]: 8.27%
inhibition [10]: 4.75%
inhibition [11]: 9.51%
inhibition [12]: 5.74%
inhibition [13]: 8.28%
inhibition [14]: 1.9%
inhibition [15]: 2.98%
inhibition [16]: 2.69%
inhibition [17]: 3.26%
inhibition [18]: 1.55%
inhibition [19]: 0.61%
inhibition [20]: 1.43%

CCS(=O)(=O)c1ccc(OC)c(Nc2ncc(-c3cccc(OC)c3)o2)c1
inhibition [1]: 3.87%
inhibition [2]: 1.8%
inhibition [3]: 3.38%
inhibition [4]: 1.22%
inhibition [5]: 0.3%
inhibition [6]: 0.6%
inhibition [7]: 2.93%
inhibition [8]: 2.32%
inhibition [9]: 4.41%
inhibition [10]: 2.35%
inhibition [11]: 3.71%
inhibition [12]: 3.28%
inhibition [13]: 3.64%
inhibition [14]: 1.45%
inhibition [15]: 2.34%
inhibition [16]: 0.25%
inhibition [17]: 2.95%
inhibition [18]: 0.28%
inhibition [19]: -2.35%
inhibition [20]: 0.26%
